From PubChem BioAssay (NCATS)
Several values for one entry are separate records, joined by “and”; a condition that tells them apart may be missing. Equal values may be shown once. Results filed as inconclusive are left out. Values without a mark were called inactive. Activity calls are given as the source filed them. Calls come from the whole dose curve; as a rule, active = well fitted curve in the direction sought with a large enough effect; inconclusive = small, poorly fitted or top-dose-only effect, or another doubt; inactive = no such curve, though single readings can be large; an effect the other way counts as inactive or inconclusive.

How the values were obtained:
[1] = Viability qHTS for spleen associated tyrosine kinase inhibitor (SYKi) naive MV4-11 cells (AID 1963823); note: nearly all actives have a fitted effect of over 40% in size
How it was run: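 Seeding of 500 SYKi-naive MV4-11 cells per well onto pre-dispensed compounds preceded a 72 hr incubation at 37 C. Luminescent CellTiter-Glo signal, read after 10 min at room temperature, reflected viable cells.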

[2] = Viability qHTS for spleen associated tyrosine kinase inhibitor (SYKi) drug resistant MV4-11 cells (AID 1963824); note: nearly all actives have a fitted effect of over 35% in size
How it was run: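 SYK inhibitor-resistant MV4-11 AML cells, 500 per well, added to predispensed compounds and incubated 72 hr at 37 C, 5% CO2. Viability measured by CellTiter-Glo luminescence after 10 min at room temperature.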

[3] = Cellular viability qHTS for adrenocortical cancer (ACC) cell line SW-13 (AID 1963989); conditions: SW-13 ACC cells viability, CellTiter-Glo, 48 h; activity (max response): hits give low values; note: nearly all actives have a fitted effect of over 65% in size;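 for activity (max response): cells grown in serum-free medium with ITS supplement; % is set by controls: 0 for no effect and ±100 for the full control effect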
How it was run: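 Compound titrations (up to 46 uM final, in DMSO) were applied to SW-13 cells for 48 h at 37C/5% CO2. Reading used CellTiter-Glo after 20 min at room temperature; fitted curves yielded IC50 and efficacy.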

[4] = Cellular viability qHTS for adrenocortical cancer (ACC) cell line NCI-H295R (AID 1963990); note: nearly all actives have a fitted effect of over 60% in size
How it was run: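 Readout: CellTiter-Glo luminescence, 20 min RT. Exposure: 48 h, 37C/5% CO2. Cells: NCI-H295R, ITS-DMEM serum-free. Range: up to 46 uM. Analysis: 4PL fit, IC50 plus efficacy.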
Potency is the fitted concentration of half-maximal effect.

| SMILES | Potency [1] | Potency [2] | activity (max response) [3] | Potency [4] | Potency [3] |
| --- | --- | --- | --- | --- | --- |
| Nc1ccc(O)c([N+](=O)[O-])c1 | inactive | 0.0611 µM (active) | 0.787% | inactive | – |
| C=CC(=O)Nc1ccc2ncnc(Nc3cccc(Br)c3)c2c1 | 2.59 µM (active) | 2.31 µM (active) | – | 4.47 µM (active) | 1.26 µM (active) |
| CCC(C(=O)OCCOCCN(CC)CC)c1ccccc1 (configuration not stated) | inactive | inactive | -6.83% | inactive | – |
| Cc1cc(O)c(C)c(C)c1O | inactive | inactive | 6.25% | inactive | – |
| C/C=C1\[C@H]2C=C(C)C[C@]1(N)c1ccc(=O)[nH]c1C2 | inactive | inactive | 12.5% | inactive | – |
| COc1ccc(C(=O)NCc2ccc(OCCN(C)C)cc2)cc1OC | inactive | inactive | 1.66% | inactive | – |
| CC(=O)Nc1ccc(C(=O)Nc2ccccc2N)cc1 | 5.63 µM (active) and 4.68 µM (active) | 3.55 µM (active) and 3.72 µM (active) | – | 6.31 µM (active) | 11.2 µM (active) |
| CCOCCn1c(N2CCCN(C)CC2)nc2ccccc21 | inactive | inactive | -8.77% | inactive | – |
| Cc1c(O)cccc1C(=O)NC(CSc1ccccc1)C(O)CN1CC2CCCCC2CC1C(=O)NC(C)(C)C (configuration not stated) | 16.6 µM (active) | 11.8 µM (active) | – | 17.8 µM (active) | 28.2 µM (active) |
| O=C1CC(c2c[nH]c3ccc(F)cc23)C(=O)N1 (configuration not stated) | inactive | inactive | -18.5% | inactive | – |
| O=C(O)/C=C(\CC(=O)O)C(=O)O | inactive | inactive | 7.17% | inactive | – |
| Nc1cc(-c2ccncc2)c[nH]c1=O | inactive | inactive | 2.68% | inactive | – |
| CN(C)C/C=C/C(=O)Nc1cccc(C(=O)Nc2cccc(Nc3ncc(Cl)c(-c4c[nH]c5ccccc45)n3)c2)c1 | inactive | 0.0037 µM (active) | – | 1.12 µM (active) | 0.316 µM (active) |
| CCCCCN(CCCOC)C(=O)C(CCC(=O)O)NC(=O)c1ccc(Cl)c(Cl)c1 (configuration not stated) | inactive | inactive | 5.62% | inactive | – |
| O=C(O)C[C@H](O)C[C@H](O)/C=C/c1c(C2CC2)nc2ccccc2c1-c1ccc(F)cc1 | 461 nM (active) and 525 nM (active) | 164 nM (active) and 235 nM (active) | – | 3.55 µM (active) | 3.16 µM (active) |
| OCCN1CCN(CCCN2c3ccccc3Sc3ccc(Cl)cc32)CC1 | 11.9 µM (active) | 8.41 µM (active) | – | 2.59 µM (active) | 6.51 µM (active) |
| Cc1ccc(S(=O)(=O)NC(=O)NN2CCCCCC2)cc1 | inactive | inactive | -2.59% | inactive | – |
| O=C(/C=C/C#Cc1cccc(NS(=O)(=O)c2ccccc2)c1)NO | 0.407 µM (active) | 0.363 µM (active) | – | 3.19 µM (active) | 8.02 µM (active) |
| Cc1ccc(-c2nc(N)nc3c2nnn3Cc2cccc(CO[C@H]3CCOC3)n2)o1 | inactive | 16.6 µM (active) | -12.5% | inactive | – |
| CCCCCCCCCCCCCCCCCCOCC(O)CO (configuration not stated) | inactive | inactive | 15% | inactive | – |
| CC(C)Oc1ccc(C(=O)N[C@H](CNC(=O)CN(C)C)Cc2ccc(-c3cn4cccc([C@H](C)O)c4n3)cc2)cc1Cl | 0.0263 µM (active) | 0.0295 µM (active) | – | 0.316 µM (active) | 0.0316 µM (active) |
| O=C(NO)c1ccc(C2=Nc3ccccc3Oc3ccccc32)cc1 | 3.32 µM (active) | 2.95 µM (active) | – | 5.01 µM (active) | 22.4 µM (active) |
| O=C(O)CCc1nc(-c2ccccc2)c(-c2ccccc2)o1 | inactive | inactive | -11.2% | inactive | – |
| CC(C)(NS(=O)(=O)c1ccc2c(Cl)cnc(N=C(N)N)c2c1)C(=O)O | inactive | inactive | 5.36% | inactive | – |
| CC[C@@]1(O)C(=O)OCc2c1cc1n(c2=O)Cc2c-1nc1ccccc1c2/C=N/OC(C)(C)C | 0.0084 µM (active) | 0.006 µM (active) | – | inactive | 0.013 µM (active) |
| Cc1cc(C(C#N)c2ccc(Cl)cc2)c(Cl)cc1NC(=O)c1cc(I)cc(I)c1O (configuration not stated) | 18.8 µM (active) | 18.8 µM (active) and 23.1 µM (active) | – | 3.66 µM (active) | 4.11 µM (active) |
| CCN(CC)CC(=O)OCC(=O)[C@@]1(O)CC[C@H]2[C@@H]3CCC4=CC(=O)CC[C@]4(C)[C@H]3[C@@H](O)C[C@@]21C | inactive | inactive | 11.9% | inactive | – |

| SMILES | Potency [1] | Potency [2] | activity (max response) [3] | Potency [4] | Potency [3] |
| --- | --- | --- | --- | --- | --- |
| C[C@@H](O)[C@@H]1NC(=O)[C@H](CCCCN)NC(=O)[C@@H](Cc2c[nH]c3ccccc23)NC(=O)[C@H](Cc2ccccc2)NC(=O)[C@@H](NC(=O)[C@H](N)Cc2ccccc2)CSSC[C@@H](C(=O)N[C@H](CO)[C@@H](C)O)NC1=O | inactive | inactive | -1.31% | inactive | – |
| CSc1ccc(C(=O)/C=C/c2cc(C)c(OC(C)(C)C(=O)O)c(C)c2)cc1 | 3.03 µM (active) | 4.28 µM (active) | – | 39.8 µM (active) | 35.5 µM (active) |
| c1ccc(CN(CC2=NCCN2)c2ccccc2)cc1 | inactive | inactive | 0.264% | inactive | – |
| CCN(CC)CCOC(=O)C(c1ccccc1)C1CCCCC1 (configuration not stated) | inactive | inactive | 12.1% | inactive | – |
| CC(=O)O/N=C1\C(=O)N(Cc2cc(Cl)ccc2Cl)c2ccc(Cl)cc21 | 5.9 µM (active) | 8.33 µM (active) | -2.12% | 0.562 µM (active) | – |
| C=CC(=O)Nc1cccc(Nc2nc(Nc3ccc(NC4CN(CCF)C4)cc3OC)ncc2C(F)(F)F)c1 | 1.3 µM (active) and 662 nM (active) | 1.3 µM (active) and 1.48 µM (active) | – | 8.91 µM (active) | 2.51 µM (active) |
| COc1ccc2nc3n[nH]c(C)c3c(NCCOCCO)c2c1 | 18.4 µM (active) and 9.34 µM (active) | 16.4 µM (active) and 13.2 µM (active) | 0.542% | inactive | – |
| CC(Cc1ccccc1)(NC(=O)CN)c1ccccc1 (configuration not stated) | inactive | inactive | 8.44% | inactive | – |
| CC(C)C[C@@H](N)C(=O)O | inactive | inactive | 8.35% | inactive | – |
| c1ccc2[nH]ccc2c1 | inactive | inactive | 10.5% | inactive | – |
| CC(C)c1c(C(=O)Nc2ccccc2)c(-c2ccccc2)c(-c2ccc(F)cc2)n1CC[C@@H](O)C[C@@H](O)CC(=O)O | 2.99 µM (active) and 1.93 µM (active) and 1.82 µM (active) | 2.11 µM (active) and 1.09 µM (active) and 910 nM (active) | -20.9% and -15.4% | inactive | – |
| CCC(=O)c1ccc(O)cc1 | inactive | 7.5 µM (active) | 5.38% | inactive | – |
| CC[C@@H](C)Nc1cc(C(=O)NC2CC3CCC(C2)N3c2ccc(C(=O)C3CC3)cn2)c(C)cc1C(N)=O (some centres not stated) | 0.0417 µM (active) | 0.0206 µM (active) | – | 0.355 µM (active) | 0.355 µM (active) |
| CCNCCc1ccc(CN(CC)c2cc(OC)ccc2[C@@H]2CCc3cc(O)ccc3C2)cc1 | 2.35 µM (active) | 2.95 µM (active) | – | 3.98 µM (active) | 6.31 µM (active) |
| COC(C)(C)CCn1nc(Nc2c(C)cccc2C)c2cnc(Nc3ccc(OCCN4CCCC4)c(F)c3)nc21 | 731 nM (active) and 742 nM (active) | 1.03 µM (active) and 1.66 µM (active) | – | 3.98 µM (active) | 2.82 µM (active) |
| c1ccc2sc(SSc3nc4ccccc4s3)nc2c1 | inactive | inactive | -16.2% | inactive | – |
| CCCCc1ncc(/C=C(\Cc2cccs2)C(=O)O)n1Cc1ccc(C(=O)O)cc1 | inactive | inactive | 6.21% | inactive | – |
| CN(C)C/C=C/C(=O)Nc1cc2c(Nc3ccc(F)c(Cl)c3)ncnc2cc1O[C@H]1CCOC1 | 1.48 µM (active) | 1.86 µM (active) | – | 7.08 µM (active) | 0.891 µM (active) |
| C(=C\c1ccccc1)/CN1CCN(C(c2ccccc2)c2ccccc2)CC1 | inactive | inactive | -1.91% | inactive | – |
| CN(C)c1cc(NC(=O)CNC(C)(C)C)c(O)c2c1C[C@H]1C[C@H]3[C@H](N(C)C)C(=O)C(C(N)=O)=C(O)[C@]3(O)C(=O)C1=C2O | inactive | inactive | -8.31% | inactive | – |
| CN(C)C[C@@H]1CCn2cc(c3ccccc32)C2=C(C(=O)NC2=O)c2cn(c3ccccc23)CCO1 | 0.186 µM (active) | 0.417 µM (active) | – | 31.6 µM (active) | 28.2 µM (active) |
| CCC(C)(CN(C)C)OC(=O)c1ccccc1 (configuration not stated) | inactive | inactive | -1.44% | inactive | – |
| COCCOC(=O)N1CCN(S(=O)(=O)c2cc(F)c(Oc3ccc(Cl)cc3)c(F)c2)C(C(=O)NO)C1 (configuration not stated) | 5.9 µM (active) | 5.9 µM (active) | – | 2.82 µM (active) | 5.01 µM (active) |
| CNCC(O)c1ccc(O)c(O)c1 (configuration not stated) | inactive | inactive | 4.94% | inactive | – |
| COCCOc1cnc2ccn([C@H](C)c3nnc4c(F)cc(-c5cnn(C)c5)cn34)c(=O)c2c1 | inactive | inactive | -16.1% | inactive | – |
| CC1=C(/C=C/C(C)=C/C=C/C(C)=C/C(=O)O)C(C)(C)CCC1 | 668 nM (active) and 132 nM (active) | 1.06 µM (active) and 468 nM (active) | -7.6% and 3.95% | inactive | – |
